# Test results taken from PubChem BioAssay AID686979 (National Center for Advancing Translational Sciences (NCATS), 2013).
# In all, about 420,000 compounds went through this assay and about 50,000 (12%) were called active. Inconclusive results (about 26%) are left out. The sample as a whole holds a higher share of actives than the screen did. Values without a mark were called inactive. Calls follow the shape of the dose curve; as a rule, active = well fitted inhibition curve with a large enough effect; inconclusive = small, poorly fitted or top-dose-only effect; inactive = flat fitted curve, though single readings scatter.
# Assay: qHTS for Inhibitors of human tyrosyl-DNA phosphodiesterase 1 (TDP1): qHTS in cells in presence of CPT; also: nearly all actives have a fitted effect of over 55% in size
# Details: chicken DT40 Tdp1-/-;hTDP1 cells + 20 nM CPT, ATP luminescence, 48 h; series mostly up to 46.2 µM; activity change, negative = growth inhibition: at the top concentration
# Method in brief: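 Chicken DT40 Tdp1-/- cells stably complemented with human TDP1 were seeded at 400 cells/well in medium containing 20 nM camptothecin, exposed to pin-transferred compounds, and grown at 37 °C for at least 48 hr. Viability was read as ATP luminescence.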
# % is scaled to controls: 0 for no effect and ±100 for the full control effect; potency is read from the fitted curve at half-maximal effect.
SMILES,Potency,"activity change, negative = growth inhibition [%]"
O=C(O)CCC(=O)Nc1ccc(OCC2CCCO2)cc1 (centres undefined),–,19.8
O=S(=O)(/N=C(/Nc1ccccc1)c1ccccc1)c1cccs1,–,-15.8
CC(C)C1CC2=C(C(=O)OC(C)(C)O2)C(c2ccc(F)cc2)O1 (centres undefined),–,4.47
COc1ccc(CCN2C(=O)C(C)=C(C)C2=O)cc1OC,–,-24.1
COc1ccc(C2Sc3ccccc3NC3=C2C(=O)c2ccccc23)c(OC)c1OC (centres undefined),1.84 µM (active),–
CC(OC(=O)CN1C(=O)C2CCCCC2C1=O)C(=O)Nc1ncc(Cl)cc1Cl (centres undefined),–,-15.3
N#CCSc1nc2c(c(=O)n1Cc1ccccc1)C1(CCCC1)Cc1ccccc1-2,16.4 µM (active),–
O=S1(=O)CC(N2CCN(CCO)CC2)CN1C1CCCC1 (centres undefined),–,-2.16
COCCC(=O)Nc1ccc2c(c1)CN(C(=O)CCOC)CC2,–,-9.78
Cc1nc(NCCN)c(C#N)c2c1COC(C)(C)C2,–,-10.5
CCOc1cccc(/C=C/c2ccc3ccccc3n2)c1OC(C)=O,18.4 µM (active),–
C#CCNC(=O)C[C@@H]1C[C@@]2(C(=O)OCC)CCCC=C2N(Cc2ccco2)C1=O,–,-5.49
CCc1cc2c(NC(Cc3ccccc3)C(=O)O)ncnc2s1 (centres undefined),–,-3.93
CCc1nnc(NC(=O)c2cc(S(=O)(=O)N3CCCCC3)ccc2C)s1,–,-3.57
O=C(CC1SC(=Nc2ccccc2F)N(CCN2CCOCC2)C1=O)Nc1ccc(F)cc1F (centres undefined),–,-10.2
O=C1CN(C(=O)COC(=O)/C=C/c2ccc(F)cc2)c2ccccc2N1,–,18
Cc1nc(SCC(=O)Nc2cc(C)on2)c2c(C)c(C)sc2n1,–,-1.85
COc1ccc(CCC(C)N2CCc3ccccc3C2)cc1 (centres undefined),–,-12.5
COC(=O)c1ccc(/C=N/NC(=O)C(=O)N2CCCCCC2)cc1,–,-8.03
Cc1cccnc1NC(=O)CSc1nnc(COc2ccc(C(C)C)cc2)n1C,–,-14
CCOc1ccc(C(=O)NCC(=O)N2CCCCCCC2)cc1OCC,–,4.15
COc1ccc(CN(Cc2ccc(OC)cc2)C(=O)c2cccs2)cc1,inactive,–
O=C(Nc1cccc2cccnc12)c1cccc(Cl)c1,–,-16.5
CC12CN(Cc3ccccc3)CC(C)(CN(Cc3ccccc3)C1)C2=NO,23.1 µM (active),–
Cc1c(/C=N\NC(=O)c2cc3ccccc3o2)c2ccccc2n1C,3.66 µM (active),–

SMILES,Potency,"activity change, negative = growth inhibition [%]"
Cn1nnc2cc(C(=O)NCCC3=CCCCC3)ccc21,–,-5.42
Cc1cccc(OCc2nnc(SCC(=O)N3CCN(C(=O)c4ccco4)CC3)n2C)c1C,–,-0.881
O=C(CN1CCN(Cc2ccc(Cl)cc2)C1=O)NCc1ccc(F)cc1,–,-26.3
CCN(Cc1ccccc1)C(=O)Cc1ccc(OC)c(S(=O)(=O)N2CCOCC2)c1,–,-24.5
CC(CCc1ccccc1)NC(=O)c1ccc(Br)o1 (centres undefined),–,-21.9
Cc1ccc(-n2c(C)cc(C(=O)CN3C(=O)C(=O)N(C4CCCC4)C3=O)c2C)cc1,20.6 µM (active),–
CC1Cc2ccccc2N1S(=O)(=O)c1cccc(C(=O)OCC(=O)N2CCOCC2)c1 (centres undefined),–,-10.9
CC(=NNC(=S)N1CCCCCC1)c1ccccn1,0.0092 µM (active),–
CCOC(=O)C1(CCOc2ccccc2)CCN(C(=O)c2cncs2)CC1,–,-28.5
Cc1ccnc(N2CCCC(C(=O)Nc3cc(F)ccc3C)C2)n1 (centres undefined),–,-19.3
COc1ccccc1Cn1c(=S)[nH]c2cc(C(=O)N3CCN(C)CC3)ccc2c1=O,–,-23.2
N#Cc1ccc(/C=C2\CCn3c2nc2cc(C(=O)O)ccc2c3=O)cc1,–,-17.5
CC(=O)N1c2ccccc2CC1C(=O)N1CCN(c2ccc(F)cc2)CC1 (centres undefined),–,-18.4
O=C(O)c1ccc(Cn2cnc3c(=S)nc[nH]c32)cc1,–,14.7
CCO[C@H]1OC(C(=O)N2CCOCC2)=C[C@@H](c2ccc3c(c2)OCO3)[C@@H]1CCCO,–,-0.536
O=c1[nH]c2ccccc2n2c(-c3ccccc3)nnc12,20.6 µM (active),–
CCOc1ccc(C2=CC(c3ccccc3)n3ncnc3N2)cc1 (centres undefined),–,-29.3
Cn1c(SCC(=O)N2CCCc3ccccc32)nc2ccccc2c1=O,7.31 µM (active),–
C/C(=N\NC(=O)Cc1ccc(Br)cc1)c1cccnc1,–,-24.7
N#Cc1ccccc1NC(=O)c1cccc(COc2ccc(Cl)cc2Cl)c1,–,-5.45
Cc1ccc(S(=O)(=O)C2(S(=O)(=O)c3ccc(C)cc3)CCCC2)cc1,7.31 µM (active),–
COc1cc(CC(=O)Nc2nc(-c3ccc(F)c(F)c3)cs2)cc(OC)c1OC,7.31 µM (active),–
Fc1ccc(/C=N/Nc2nc(-c3cccnc3)nc3ccccc23)cc1,20.6 µM (active),–
COc1cc(/C=N\NC(=O)C2C(=O)NCC2c2ccccc2)cc(OC)c1O (centres undefined),–,9.54
